Usually residual activity stands for the signal under treatment as a percentage of the control signal.

Consider 2 compounds from ChEMBL document CHEMBL2218924, “A broad activity screen in support of a chemogenomic map for kinase signalling research and drug discovery” (Biochem J, 2013).

Assay [1] deals with Death-associated protein kinase 1 (Homo sapiens) (UniProt P53355). To be noted: at 10 µM.
In assay [2] the target is Death-associated protein kinase 2 (Homo sapiens) (UniProt Q9UIK4). To be noted: at 1 µM.
Assay [3] has the same target. The note with it: at 10 µM.
Assay [4] concerns the target T1, Serine/threonine-protein kinase DCLK2 (Homo sapiens) (UniProt Q8N568).
T1 sequence (whole entry): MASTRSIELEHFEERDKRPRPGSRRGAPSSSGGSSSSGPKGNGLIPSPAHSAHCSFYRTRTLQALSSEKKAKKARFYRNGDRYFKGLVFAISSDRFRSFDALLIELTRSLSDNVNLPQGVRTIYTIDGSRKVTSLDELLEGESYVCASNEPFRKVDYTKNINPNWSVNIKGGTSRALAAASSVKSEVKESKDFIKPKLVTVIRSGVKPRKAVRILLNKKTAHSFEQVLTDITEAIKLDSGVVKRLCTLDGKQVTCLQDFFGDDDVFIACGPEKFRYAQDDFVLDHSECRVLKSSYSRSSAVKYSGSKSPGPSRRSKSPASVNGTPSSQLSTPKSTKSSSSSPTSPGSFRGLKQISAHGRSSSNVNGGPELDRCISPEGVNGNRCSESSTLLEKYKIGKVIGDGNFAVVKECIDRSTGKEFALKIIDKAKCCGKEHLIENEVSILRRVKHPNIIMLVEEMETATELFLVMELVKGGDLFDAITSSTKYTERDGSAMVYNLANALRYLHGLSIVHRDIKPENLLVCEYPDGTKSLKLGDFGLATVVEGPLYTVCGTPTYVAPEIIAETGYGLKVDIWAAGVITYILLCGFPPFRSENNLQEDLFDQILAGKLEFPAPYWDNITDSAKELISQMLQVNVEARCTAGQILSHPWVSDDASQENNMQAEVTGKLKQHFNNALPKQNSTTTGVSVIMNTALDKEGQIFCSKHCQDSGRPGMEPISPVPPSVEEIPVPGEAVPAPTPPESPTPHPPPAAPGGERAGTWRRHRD
The note with it: at 1 µM.

Assay [5] concerns the target T1, Serine/threonine-protein kinase DCLK2 (Homo sapiens). The note with it: at 10 µM.
The target in assay [6] is T2, Discoidin domain-containing receptor 2 (Homo sapiens) (UniProt Q16832).
T2 sequence (whole entry): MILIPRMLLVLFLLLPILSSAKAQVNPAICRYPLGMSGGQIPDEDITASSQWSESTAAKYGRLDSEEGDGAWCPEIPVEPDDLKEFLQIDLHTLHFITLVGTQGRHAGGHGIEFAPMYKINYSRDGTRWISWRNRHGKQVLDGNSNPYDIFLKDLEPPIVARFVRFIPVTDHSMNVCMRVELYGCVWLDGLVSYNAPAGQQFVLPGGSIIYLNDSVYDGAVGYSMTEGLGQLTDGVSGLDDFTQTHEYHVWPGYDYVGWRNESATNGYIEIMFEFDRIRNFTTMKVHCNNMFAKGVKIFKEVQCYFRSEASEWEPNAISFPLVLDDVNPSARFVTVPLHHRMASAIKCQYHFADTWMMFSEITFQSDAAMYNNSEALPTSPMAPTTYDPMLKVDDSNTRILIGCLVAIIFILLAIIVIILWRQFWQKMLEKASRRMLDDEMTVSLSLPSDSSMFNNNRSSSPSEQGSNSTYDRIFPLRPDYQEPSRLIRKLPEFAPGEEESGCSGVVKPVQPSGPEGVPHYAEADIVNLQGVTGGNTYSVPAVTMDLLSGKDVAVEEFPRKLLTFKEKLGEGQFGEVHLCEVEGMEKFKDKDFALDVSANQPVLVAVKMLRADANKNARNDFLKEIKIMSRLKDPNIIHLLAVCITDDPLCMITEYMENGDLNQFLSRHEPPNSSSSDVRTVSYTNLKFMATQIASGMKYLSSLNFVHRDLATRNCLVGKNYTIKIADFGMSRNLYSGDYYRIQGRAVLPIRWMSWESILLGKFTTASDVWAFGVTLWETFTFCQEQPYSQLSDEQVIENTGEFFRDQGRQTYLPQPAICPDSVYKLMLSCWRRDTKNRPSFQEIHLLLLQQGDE
To be noted: at 1 µM.

Assay [7] has as its target T2, Discoidin domain-containing receptor 2 (Homo sapiens). To be noted: at 10 µM.
The target in assay [8] is T3, Myotonin-protein kinase (Homo sapiens) (UniProt Q09013).
T3 sequence (whole entry): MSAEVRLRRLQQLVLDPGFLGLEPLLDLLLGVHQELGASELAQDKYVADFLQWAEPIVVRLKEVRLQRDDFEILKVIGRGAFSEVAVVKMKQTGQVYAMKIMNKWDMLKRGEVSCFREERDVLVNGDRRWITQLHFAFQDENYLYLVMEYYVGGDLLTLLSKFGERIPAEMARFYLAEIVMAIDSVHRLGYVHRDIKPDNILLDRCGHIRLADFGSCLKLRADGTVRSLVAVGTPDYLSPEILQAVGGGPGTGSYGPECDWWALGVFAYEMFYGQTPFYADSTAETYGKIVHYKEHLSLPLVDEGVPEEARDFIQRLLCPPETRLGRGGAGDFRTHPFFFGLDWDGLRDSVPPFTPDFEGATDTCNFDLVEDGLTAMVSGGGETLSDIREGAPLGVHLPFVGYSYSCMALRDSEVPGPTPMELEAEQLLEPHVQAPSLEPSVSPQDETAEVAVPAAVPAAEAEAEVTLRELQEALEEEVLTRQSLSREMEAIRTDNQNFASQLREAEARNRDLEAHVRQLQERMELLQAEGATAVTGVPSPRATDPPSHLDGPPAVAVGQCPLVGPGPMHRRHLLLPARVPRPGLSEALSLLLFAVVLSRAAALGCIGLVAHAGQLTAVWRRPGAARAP
To be noted: at 1 µM.

Assay [9] addresses T3, Myotonin-protein kinase (Homo sapiens). The note with it: at 10 µM.
In assay [10] the target is T4, Serine/threonine-protein kinase 17A (Homo sapiens) (UniProt Q9UEE5).
T4 sequence (whole entry): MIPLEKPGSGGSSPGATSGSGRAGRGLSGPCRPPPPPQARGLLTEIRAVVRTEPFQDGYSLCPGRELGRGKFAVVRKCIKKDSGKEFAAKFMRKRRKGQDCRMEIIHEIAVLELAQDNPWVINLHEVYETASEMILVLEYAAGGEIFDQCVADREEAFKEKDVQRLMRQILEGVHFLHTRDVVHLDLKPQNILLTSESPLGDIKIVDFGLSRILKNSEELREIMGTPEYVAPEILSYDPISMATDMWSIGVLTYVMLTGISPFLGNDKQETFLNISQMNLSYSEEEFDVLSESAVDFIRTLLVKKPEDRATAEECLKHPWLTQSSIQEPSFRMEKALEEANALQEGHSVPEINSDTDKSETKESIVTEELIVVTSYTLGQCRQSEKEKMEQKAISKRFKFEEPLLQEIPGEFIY
To be noted: at 1 µM.

Assay [11] has as its target T4, Serine/threonine-protein kinase 17A (Homo sapiens). To be noted: at 10 µM.
For assay [12], the target named is T5, Dual specificity tyrosine-phosphorylation-regulated kinase 2 (Homo sapiens) (UniProt Q92630).
T5 sequence (whole entry): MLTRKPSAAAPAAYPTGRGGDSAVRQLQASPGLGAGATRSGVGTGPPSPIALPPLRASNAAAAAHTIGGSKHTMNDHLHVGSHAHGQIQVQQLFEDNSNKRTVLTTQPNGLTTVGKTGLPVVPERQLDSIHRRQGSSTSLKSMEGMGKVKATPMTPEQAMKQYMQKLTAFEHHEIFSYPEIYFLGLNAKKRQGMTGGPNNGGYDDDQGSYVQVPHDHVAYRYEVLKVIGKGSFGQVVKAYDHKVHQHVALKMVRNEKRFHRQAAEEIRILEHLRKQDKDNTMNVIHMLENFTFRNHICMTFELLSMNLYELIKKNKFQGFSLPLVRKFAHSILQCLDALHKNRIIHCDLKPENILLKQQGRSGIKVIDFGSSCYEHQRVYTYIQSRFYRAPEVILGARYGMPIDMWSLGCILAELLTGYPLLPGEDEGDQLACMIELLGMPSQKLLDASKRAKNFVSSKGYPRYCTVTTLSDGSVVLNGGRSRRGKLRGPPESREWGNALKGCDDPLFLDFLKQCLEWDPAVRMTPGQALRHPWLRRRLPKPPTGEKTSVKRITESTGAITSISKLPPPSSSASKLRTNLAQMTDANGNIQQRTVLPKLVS
The note with it: at 1 µM.

Assay [13] concerns the target T5, Dual specificity tyrosine-phosphorylation-regulated kinase 2 (Homo sapiens). The note with it: at 10 µM.
The target in assay [14] is T6, Ephrin type-A receptor 1 (Homo sapiens) (UniProt P21709).
T6 sequence (whole entry): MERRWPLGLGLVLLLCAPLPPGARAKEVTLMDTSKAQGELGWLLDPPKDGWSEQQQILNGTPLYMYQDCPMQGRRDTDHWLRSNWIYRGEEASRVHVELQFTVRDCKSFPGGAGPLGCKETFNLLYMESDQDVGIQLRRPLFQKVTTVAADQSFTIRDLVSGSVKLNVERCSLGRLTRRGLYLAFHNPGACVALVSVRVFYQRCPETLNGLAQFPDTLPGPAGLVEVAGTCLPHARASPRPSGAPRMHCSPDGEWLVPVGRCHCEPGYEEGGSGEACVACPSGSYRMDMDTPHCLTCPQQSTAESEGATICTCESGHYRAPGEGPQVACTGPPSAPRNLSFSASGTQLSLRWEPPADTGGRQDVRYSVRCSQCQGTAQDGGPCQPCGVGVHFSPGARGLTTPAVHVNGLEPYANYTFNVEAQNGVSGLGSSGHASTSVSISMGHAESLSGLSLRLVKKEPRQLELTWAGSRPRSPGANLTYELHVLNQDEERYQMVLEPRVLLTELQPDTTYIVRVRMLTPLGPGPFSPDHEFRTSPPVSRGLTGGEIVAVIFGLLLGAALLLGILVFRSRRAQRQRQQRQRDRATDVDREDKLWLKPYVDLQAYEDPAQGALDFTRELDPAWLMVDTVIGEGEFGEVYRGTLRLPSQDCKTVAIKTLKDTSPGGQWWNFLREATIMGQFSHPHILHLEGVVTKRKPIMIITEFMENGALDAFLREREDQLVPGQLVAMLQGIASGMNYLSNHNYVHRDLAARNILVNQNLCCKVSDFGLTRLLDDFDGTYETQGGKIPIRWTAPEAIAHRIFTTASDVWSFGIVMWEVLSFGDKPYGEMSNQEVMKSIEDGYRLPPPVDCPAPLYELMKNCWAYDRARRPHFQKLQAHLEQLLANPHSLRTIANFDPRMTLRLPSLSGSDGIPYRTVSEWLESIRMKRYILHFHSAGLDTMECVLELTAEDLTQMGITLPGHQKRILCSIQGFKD
The note with it: at 1 µM.

The target in assay [15] is T6, Ephrin type-A receptor 1 (Homo sapiens). To be noted: at 10 µM.
Assay [16] concerns the target Ephrin type-A receptor 2 (Homo sapiens) (UniProt P29317). To be noted: at 1 µM.
For assay [17] the target is unchanged. The note with it: at 10 µM.
For assay [18], the target named is T7, Ephrin type-A receptor 3 (Homo sapiens) (UniProt P29320).
T7 sequence (whole entry): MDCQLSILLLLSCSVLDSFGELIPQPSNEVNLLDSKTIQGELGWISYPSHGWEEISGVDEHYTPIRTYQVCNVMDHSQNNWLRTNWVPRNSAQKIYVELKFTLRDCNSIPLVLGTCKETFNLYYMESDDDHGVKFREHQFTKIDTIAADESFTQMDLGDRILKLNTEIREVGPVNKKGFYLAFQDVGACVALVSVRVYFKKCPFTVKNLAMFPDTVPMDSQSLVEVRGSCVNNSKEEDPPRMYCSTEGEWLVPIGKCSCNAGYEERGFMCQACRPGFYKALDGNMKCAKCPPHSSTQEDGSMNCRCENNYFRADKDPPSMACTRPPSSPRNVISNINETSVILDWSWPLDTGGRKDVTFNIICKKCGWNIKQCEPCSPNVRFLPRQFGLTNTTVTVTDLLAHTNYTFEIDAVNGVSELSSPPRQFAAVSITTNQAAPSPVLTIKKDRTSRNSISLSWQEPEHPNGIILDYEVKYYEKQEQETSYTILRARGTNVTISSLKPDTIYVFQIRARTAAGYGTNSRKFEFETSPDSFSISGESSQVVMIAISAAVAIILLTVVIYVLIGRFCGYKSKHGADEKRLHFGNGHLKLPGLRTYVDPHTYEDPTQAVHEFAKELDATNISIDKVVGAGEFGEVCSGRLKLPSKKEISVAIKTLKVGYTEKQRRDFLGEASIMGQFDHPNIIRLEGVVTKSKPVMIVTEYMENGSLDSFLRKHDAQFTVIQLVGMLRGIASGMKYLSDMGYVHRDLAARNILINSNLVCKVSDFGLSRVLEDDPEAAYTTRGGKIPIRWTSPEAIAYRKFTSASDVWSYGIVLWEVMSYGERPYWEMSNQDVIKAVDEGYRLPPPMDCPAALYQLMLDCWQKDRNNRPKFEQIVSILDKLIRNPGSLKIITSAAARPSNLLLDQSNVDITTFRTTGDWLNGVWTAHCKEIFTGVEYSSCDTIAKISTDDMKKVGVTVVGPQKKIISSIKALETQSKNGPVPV
The note with it: at 1 µM.

Sequence of Ephrin type-A receptor 2 (Homo sapiens) (P29317 whole entry): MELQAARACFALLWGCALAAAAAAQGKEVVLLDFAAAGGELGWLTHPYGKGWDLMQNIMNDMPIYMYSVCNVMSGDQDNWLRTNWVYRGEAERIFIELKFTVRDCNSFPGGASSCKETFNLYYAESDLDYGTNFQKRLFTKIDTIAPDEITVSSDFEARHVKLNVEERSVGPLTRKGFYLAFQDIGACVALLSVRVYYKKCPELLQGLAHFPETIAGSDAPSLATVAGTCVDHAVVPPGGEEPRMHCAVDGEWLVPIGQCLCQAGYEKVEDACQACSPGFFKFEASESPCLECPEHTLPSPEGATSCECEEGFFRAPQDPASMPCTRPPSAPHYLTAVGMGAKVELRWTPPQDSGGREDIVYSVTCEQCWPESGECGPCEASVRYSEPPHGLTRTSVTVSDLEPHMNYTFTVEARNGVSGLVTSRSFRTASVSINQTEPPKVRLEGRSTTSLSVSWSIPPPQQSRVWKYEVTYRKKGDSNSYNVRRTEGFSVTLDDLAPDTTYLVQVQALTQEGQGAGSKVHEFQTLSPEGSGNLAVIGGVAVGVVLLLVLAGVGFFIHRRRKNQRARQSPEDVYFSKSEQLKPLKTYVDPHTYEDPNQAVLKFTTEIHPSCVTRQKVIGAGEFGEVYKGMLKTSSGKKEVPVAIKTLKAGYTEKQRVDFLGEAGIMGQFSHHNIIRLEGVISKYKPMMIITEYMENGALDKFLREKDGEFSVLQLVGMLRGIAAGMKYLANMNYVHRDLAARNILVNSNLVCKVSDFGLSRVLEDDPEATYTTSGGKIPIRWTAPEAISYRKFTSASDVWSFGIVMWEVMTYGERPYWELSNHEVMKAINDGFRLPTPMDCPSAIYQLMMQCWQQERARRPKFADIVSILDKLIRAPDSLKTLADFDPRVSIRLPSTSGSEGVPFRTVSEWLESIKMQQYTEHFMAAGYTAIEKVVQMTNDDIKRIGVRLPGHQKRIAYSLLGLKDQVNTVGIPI
Sequence of Death-associated protein kinase 2 (Homo sapiens) (Q9UIK4 whole entry, looked up): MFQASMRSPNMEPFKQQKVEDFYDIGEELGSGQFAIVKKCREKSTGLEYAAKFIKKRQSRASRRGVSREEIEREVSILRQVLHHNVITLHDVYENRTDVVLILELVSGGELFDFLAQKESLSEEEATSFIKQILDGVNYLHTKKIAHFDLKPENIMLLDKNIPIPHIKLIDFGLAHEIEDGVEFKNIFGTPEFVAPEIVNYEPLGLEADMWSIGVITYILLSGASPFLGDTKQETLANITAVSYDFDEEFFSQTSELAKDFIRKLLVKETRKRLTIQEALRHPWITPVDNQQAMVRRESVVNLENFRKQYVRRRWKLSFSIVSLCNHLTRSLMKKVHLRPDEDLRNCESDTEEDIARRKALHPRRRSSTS
Sequence of Death-associated protein kinase 1 (Homo sapiens) (P53355 whole entry, looked up): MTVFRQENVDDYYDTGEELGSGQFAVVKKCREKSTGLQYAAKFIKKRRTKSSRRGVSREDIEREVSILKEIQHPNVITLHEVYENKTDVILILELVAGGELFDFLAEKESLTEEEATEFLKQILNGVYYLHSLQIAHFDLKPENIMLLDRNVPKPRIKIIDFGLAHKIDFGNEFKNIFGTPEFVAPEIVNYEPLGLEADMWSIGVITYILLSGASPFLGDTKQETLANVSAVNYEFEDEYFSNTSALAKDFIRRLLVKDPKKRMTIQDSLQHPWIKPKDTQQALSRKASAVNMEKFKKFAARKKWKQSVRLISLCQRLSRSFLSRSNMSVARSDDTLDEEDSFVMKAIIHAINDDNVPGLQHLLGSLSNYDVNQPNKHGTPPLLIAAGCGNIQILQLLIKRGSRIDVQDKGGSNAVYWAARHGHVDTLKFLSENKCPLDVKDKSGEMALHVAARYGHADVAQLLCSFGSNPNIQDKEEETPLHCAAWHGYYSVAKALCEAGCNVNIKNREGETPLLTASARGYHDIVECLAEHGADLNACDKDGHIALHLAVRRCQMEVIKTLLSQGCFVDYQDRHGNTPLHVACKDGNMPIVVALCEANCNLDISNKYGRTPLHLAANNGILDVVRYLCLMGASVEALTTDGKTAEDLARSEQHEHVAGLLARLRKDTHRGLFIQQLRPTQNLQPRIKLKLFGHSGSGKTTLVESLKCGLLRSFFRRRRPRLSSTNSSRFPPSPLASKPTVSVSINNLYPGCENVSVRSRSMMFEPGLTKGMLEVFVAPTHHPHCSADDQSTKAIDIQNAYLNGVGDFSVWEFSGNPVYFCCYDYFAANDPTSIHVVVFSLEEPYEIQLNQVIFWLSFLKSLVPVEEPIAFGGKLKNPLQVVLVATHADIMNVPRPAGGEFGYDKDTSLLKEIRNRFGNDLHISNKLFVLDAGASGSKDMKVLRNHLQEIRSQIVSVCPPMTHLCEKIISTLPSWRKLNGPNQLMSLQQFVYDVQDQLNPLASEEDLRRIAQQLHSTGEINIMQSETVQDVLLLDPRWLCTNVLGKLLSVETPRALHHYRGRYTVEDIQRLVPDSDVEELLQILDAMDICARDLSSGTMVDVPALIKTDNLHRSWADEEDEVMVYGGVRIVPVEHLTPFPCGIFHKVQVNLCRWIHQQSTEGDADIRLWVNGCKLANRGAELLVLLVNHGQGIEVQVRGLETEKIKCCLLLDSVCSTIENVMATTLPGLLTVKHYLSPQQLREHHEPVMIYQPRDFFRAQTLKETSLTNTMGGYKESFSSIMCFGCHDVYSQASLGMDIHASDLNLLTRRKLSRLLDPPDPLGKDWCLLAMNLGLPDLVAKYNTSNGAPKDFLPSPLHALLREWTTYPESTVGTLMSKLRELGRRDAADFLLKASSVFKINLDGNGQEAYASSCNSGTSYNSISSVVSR

Take `O=C1Nc2ccccc2/C1=C1/Nc2ccccc2/C1=N\OCCC(O)CO` (stereo unspecified): the residual activity stood at 43% in assay [1]; 49% in assay [2]; 12% in assay [3]; 99% in assay [4]; 35% in assay [5]; 76% in assay [6]. Moreover, the residual activity in assay [7] came out at 46%; in assay [8], 115%; in [9], 69%; in [10], 5%; in assay [11] it was 3%; in [12], 70%. Also, the residual activity in [13] turned out to be 52%; in assay [14], 43%; in assay [15], 42%; in [16] it was 54%; in [17], 14%; in [18] it was 41%.
Turning to `CO[C@H]1[C@@H](OC)C[C@H](C)[C@@H](OC)C2=CC(=O)C=C(NC(=O)/C(C)=C/C=C/[C@H](OC)[C@@H](OC(N)=O)/C(C)=C/[C@@H]1C)C2=O`, the residual activity in assay [1] stood at 78%; in assay [2] it was 104%; in assay [3] it was 114%; in assay [4], 89%; in assay [5] it was 75%; in assay [6] it was 98%. Further, the residual activity came to 99% in [7]; 147% in [8]; 127% in assay [9]; 86% in assay [10]; 88% in assay [11]; 95% in assay [12]. The residual activity in assay [13] was determined as 101%; in assay [14] it was 94%; in assay [15], 102%; in [16], 105%; in assay [17] it was 113%; in assay [18], 101%.
